# Key:
# [1] = target: T1, Serine/threonine-protein kinase 3 (Homo sapiens) (UniProt Q13188); conditions: at 1 µM
# T1 sequence (whole entry): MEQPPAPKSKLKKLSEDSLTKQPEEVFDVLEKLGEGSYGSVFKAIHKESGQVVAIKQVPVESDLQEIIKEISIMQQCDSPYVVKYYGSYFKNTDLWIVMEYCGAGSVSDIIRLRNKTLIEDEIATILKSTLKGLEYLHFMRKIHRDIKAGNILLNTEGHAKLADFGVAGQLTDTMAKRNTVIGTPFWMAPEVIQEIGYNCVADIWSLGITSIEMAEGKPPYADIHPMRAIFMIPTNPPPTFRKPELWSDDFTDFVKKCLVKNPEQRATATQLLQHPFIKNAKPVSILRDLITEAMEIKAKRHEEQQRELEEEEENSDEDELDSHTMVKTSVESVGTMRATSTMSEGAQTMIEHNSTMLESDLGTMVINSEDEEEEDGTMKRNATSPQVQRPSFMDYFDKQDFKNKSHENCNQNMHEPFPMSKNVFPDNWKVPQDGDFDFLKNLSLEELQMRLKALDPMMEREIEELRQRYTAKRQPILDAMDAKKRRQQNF
# [2] = target: T1, Serine/threonine-protein kinase 3 (Homo sapiens); conditions: at 10 µM
# [3] = target: Serine/threonine-protein kinase 24 (Homo sapiens) (UniProt Q9Y6E0); conditions: at 1 µM
# [4] = target: Serine/threonine-protein kinase 24 (Homo sapiens) (UniProt Q9Y6E0); conditions: at 10 µM
# [5] = target: T2, Tyrosine-protein kinase Mer (Homo sapiens) (UniProt Q12866); conditions: at 1 µM
# T2 sequence (whole entry): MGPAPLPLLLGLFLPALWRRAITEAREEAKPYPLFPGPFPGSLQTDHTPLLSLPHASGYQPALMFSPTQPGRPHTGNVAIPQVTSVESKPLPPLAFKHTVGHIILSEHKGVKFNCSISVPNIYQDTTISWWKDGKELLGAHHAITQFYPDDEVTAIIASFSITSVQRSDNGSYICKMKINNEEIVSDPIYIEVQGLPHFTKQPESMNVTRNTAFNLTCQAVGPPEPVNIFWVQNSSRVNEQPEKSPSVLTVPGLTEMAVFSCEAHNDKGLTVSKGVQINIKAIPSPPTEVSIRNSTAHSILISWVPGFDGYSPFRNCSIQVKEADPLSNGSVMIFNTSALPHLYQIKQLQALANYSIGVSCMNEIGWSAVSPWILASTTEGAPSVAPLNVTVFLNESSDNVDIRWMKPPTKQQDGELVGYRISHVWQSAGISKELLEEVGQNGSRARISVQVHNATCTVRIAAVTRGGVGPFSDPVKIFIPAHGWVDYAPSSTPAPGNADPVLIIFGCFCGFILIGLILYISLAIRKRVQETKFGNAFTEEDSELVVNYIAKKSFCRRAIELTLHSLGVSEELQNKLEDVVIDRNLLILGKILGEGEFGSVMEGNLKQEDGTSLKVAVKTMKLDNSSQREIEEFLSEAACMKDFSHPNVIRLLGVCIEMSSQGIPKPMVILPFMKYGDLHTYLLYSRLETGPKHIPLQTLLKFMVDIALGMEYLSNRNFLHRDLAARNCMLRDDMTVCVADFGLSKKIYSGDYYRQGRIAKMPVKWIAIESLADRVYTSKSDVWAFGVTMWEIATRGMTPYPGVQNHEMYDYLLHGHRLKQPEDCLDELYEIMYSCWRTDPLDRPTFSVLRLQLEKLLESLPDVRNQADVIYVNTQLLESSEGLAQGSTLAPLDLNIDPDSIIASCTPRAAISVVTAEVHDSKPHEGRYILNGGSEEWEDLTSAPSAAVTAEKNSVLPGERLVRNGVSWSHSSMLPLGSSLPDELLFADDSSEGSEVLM
# [6] = target: T2, Tyrosine-protein kinase Mer (Homo sapiens); conditions: at 10 µM
# [7] = target: Hepatocyte growth factor receptor (Homo sapiens) (UniProt P08581); conditions: at 1 µM
# [8] = target: Hepatocyte growth factor receptor (Homo sapiens) (UniProt P08581); conditions: at 10 µM
# [9] = target: MAP kinase-interacting serine/threonine-protein kinase 2 (Homo sapiens) (UniProt Q9HBH9); conditions: at 1 µM
# [10] = target: MAP kinase-interacting serine/threonine-protein kinase 2 (Homo sapiens) (UniProt Q9HBH9); conditions: at 10 µM
# [11] = target: T3, Muscle, skeletal receptor tyrosine-protein kinase (Homo sapiens) (UniProt O15146); conditions: at 1 µM
# T3 sequence (whole entry): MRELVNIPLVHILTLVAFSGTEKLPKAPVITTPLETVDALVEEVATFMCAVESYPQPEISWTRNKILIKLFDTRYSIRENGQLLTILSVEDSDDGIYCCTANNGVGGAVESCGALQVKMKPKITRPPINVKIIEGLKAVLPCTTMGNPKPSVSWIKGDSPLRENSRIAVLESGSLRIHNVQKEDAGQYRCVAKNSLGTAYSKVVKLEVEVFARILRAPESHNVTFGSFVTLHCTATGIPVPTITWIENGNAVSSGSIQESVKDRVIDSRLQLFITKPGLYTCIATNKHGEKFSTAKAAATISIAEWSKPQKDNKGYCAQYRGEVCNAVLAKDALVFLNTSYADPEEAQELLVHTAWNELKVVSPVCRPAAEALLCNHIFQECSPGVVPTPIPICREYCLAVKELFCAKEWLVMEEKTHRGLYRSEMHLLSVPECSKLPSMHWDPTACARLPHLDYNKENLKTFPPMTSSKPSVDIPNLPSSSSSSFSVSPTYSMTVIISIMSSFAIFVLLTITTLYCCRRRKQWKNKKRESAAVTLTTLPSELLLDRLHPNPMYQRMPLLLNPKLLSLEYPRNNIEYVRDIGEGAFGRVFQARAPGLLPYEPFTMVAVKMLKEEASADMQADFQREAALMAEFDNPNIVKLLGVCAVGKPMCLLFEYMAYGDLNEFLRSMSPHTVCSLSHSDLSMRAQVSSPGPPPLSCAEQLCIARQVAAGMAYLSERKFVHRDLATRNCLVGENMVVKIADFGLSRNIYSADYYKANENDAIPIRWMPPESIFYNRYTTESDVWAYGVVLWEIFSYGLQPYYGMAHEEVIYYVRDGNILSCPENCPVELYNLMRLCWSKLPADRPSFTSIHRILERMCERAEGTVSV
# [12] = target: T3, Muscle, skeletal receptor tyrosine-protein kinase (Homo sapiens); conditions: at 10 µM
# [13] = target: T4, Serine/threonine-protein kinase Nek11 (Homo sapiens) (UniProt Q8NG66); conditions: at 1 µM
# T4 sequence (whole entry): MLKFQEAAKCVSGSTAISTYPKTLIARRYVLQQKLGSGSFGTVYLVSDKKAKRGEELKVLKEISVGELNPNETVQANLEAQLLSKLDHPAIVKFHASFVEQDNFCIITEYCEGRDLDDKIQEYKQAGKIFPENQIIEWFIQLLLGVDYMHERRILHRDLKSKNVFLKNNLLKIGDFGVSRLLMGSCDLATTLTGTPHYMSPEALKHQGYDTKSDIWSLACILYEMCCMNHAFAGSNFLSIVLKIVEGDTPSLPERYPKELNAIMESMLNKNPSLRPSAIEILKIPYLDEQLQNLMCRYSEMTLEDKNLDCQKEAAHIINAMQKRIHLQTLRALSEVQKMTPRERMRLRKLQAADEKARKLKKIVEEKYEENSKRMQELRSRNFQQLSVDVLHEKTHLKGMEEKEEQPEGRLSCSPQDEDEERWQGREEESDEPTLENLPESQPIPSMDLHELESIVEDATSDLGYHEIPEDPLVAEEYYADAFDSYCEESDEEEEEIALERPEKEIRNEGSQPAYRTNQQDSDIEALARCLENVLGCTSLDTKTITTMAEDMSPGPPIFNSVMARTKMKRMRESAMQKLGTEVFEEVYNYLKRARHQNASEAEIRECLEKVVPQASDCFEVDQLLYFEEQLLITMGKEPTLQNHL
# [14] = target: T4, Serine/threonine-protein kinase Nek11 (Homo sapiens); conditions: at 10 µM
# [15] = target: T5, Serine/threonine-protein kinase Nek2 (Homo sapiens) (UniProt P51955); conditions: at 1 µM
# T5 sequence (whole entry): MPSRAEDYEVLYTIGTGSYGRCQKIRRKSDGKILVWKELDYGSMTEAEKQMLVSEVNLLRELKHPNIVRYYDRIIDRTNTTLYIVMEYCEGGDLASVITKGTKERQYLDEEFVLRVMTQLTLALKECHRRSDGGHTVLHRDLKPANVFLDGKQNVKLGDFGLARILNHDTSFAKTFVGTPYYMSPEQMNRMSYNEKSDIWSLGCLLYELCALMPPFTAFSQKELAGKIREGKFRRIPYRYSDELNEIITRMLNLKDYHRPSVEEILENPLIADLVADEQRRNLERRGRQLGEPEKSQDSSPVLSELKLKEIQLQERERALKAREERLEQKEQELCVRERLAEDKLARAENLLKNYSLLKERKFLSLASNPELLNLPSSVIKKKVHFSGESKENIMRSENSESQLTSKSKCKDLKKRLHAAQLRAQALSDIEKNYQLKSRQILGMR
# [16] = target: T5, Serine/threonine-protein kinase Nek2 (Homo sapiens); conditions: at 10 µM
# [17] = target: T6, Serine/threonine-protein kinase Nek3 (Homo sapiens) (UniProt P51956); conditions: at 1 µM
# T6 sequence (whole entry): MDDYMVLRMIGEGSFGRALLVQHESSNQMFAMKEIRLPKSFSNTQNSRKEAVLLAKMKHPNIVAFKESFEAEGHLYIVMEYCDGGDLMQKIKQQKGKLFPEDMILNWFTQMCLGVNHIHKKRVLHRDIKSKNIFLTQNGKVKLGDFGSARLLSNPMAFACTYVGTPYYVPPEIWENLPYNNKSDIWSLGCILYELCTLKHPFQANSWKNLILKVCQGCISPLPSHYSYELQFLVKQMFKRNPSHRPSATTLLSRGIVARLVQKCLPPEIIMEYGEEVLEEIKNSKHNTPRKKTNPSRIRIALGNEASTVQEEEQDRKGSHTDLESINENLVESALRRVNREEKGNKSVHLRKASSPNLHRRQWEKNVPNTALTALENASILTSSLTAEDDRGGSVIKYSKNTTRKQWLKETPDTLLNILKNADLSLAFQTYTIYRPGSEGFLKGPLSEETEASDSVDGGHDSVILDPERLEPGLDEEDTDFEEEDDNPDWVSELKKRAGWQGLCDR
# [18] = target: T6, Serine/threonine-protein kinase Nek3 (Homo sapiens); conditions: at 10 µM
# [19] = target: Serine/threonine-protein kinase tousled-like 2 (Homo sapiens) (UniProt Q86UE8); conditions: at 1 µM
# [20] = target: Serine/threonine-protein kinase tousled-like 2 (Homo sapiens) (UniProt Q86UE8); conditions: at 10 µM
# Chain of Serine/threonine-protein kinase tousled-like 2 (Homo sapiens) (Q86UE8 whole entry, looked up): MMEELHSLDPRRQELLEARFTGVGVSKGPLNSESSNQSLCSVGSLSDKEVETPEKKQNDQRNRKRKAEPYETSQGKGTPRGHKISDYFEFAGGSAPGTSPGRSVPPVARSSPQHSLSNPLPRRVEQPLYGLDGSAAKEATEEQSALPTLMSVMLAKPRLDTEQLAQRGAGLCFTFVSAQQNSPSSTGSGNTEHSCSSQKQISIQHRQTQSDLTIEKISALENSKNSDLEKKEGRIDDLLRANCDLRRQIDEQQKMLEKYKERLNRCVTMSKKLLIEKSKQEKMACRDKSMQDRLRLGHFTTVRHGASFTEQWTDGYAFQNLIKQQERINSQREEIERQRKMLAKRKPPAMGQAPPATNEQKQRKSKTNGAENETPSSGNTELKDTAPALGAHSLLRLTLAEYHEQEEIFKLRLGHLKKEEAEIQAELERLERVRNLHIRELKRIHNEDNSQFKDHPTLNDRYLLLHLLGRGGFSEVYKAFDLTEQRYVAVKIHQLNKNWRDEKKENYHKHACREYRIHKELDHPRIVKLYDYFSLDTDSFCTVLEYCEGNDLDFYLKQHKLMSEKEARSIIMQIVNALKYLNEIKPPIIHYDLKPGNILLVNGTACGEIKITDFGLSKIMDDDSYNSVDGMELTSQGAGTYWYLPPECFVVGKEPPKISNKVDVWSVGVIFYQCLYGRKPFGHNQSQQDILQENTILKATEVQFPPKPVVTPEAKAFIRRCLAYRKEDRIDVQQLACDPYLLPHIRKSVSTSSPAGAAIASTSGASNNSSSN
# Chain of Serine/threonine-protein kinase 24 (Homo sapiens) (Q9Y6E0 whole entry, looked up): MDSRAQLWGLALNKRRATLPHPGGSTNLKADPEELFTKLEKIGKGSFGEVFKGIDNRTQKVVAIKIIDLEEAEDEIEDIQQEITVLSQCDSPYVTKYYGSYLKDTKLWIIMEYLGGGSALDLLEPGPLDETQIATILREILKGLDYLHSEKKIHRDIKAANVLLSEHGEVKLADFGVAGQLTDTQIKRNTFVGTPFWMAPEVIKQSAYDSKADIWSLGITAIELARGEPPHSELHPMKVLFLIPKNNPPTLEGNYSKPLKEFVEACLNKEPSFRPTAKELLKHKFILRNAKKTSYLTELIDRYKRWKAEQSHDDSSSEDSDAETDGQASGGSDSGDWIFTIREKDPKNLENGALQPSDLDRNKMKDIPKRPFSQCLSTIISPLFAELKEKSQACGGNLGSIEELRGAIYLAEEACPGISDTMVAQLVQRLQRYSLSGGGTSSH
# Chain of MAP kinase-interacting serine/threonine-protein kinase 2 (Homo sapiens) (Q9HBH9 whole entry, looked up): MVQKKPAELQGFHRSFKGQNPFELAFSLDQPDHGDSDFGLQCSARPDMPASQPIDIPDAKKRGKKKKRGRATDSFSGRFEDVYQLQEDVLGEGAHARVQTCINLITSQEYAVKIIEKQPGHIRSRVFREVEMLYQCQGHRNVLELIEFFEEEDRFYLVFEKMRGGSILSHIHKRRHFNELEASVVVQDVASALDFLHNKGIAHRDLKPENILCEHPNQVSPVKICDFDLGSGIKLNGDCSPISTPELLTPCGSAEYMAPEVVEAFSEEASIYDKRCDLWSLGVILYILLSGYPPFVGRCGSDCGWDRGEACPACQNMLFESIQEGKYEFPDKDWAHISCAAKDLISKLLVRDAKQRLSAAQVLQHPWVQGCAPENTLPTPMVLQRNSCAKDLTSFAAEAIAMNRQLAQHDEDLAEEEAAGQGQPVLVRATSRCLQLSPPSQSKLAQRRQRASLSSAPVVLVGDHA
# Chain of Hepatocyte growth factor receptor (Homo sapiens) (P08581 whole entry): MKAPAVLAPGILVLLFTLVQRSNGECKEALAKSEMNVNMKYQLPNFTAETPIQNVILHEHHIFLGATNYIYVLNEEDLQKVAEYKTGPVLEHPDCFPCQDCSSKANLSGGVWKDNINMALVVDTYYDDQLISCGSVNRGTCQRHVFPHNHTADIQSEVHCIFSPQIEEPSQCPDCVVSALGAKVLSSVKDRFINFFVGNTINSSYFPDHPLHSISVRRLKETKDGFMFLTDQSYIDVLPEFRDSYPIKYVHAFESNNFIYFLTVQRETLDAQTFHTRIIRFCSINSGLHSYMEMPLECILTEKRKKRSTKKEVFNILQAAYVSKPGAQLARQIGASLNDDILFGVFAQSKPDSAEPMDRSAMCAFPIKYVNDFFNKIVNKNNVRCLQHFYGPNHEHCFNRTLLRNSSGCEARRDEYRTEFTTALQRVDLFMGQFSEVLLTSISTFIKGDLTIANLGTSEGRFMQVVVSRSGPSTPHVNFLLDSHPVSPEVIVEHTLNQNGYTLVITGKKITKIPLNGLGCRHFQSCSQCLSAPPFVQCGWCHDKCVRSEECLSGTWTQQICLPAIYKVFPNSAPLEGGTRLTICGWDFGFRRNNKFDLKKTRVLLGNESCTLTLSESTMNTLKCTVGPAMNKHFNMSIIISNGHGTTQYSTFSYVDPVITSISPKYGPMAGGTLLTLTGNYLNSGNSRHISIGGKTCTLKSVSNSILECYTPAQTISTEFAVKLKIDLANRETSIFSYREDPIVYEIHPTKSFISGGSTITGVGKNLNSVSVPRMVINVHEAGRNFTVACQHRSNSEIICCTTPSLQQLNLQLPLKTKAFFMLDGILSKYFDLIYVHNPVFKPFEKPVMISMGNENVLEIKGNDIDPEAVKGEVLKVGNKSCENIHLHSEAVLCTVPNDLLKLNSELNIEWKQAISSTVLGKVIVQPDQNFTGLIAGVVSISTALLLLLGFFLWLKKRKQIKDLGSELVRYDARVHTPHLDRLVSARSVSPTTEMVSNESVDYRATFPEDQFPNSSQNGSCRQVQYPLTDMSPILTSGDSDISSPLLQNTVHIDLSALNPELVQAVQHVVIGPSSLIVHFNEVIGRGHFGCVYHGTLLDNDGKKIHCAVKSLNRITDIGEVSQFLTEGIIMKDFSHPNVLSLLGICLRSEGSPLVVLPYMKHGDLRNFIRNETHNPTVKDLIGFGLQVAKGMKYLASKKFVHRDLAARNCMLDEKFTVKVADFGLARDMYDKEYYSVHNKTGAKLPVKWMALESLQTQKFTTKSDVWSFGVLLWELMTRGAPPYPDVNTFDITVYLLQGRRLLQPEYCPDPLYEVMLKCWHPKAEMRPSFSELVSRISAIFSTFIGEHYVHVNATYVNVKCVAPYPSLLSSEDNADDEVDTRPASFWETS
Structure (SMILES),residual activity [1] [%],residual activity [2] [%],residual activity [3] [%],residual activity [4] [%],residual activity [5] [%],residual activity [6] [%],residual activity [7] [%],residual activity [8] [%],residual activity [9] [%],residual activity [10] [%],residual activity [11] [%],residual activity [12] [%],residual activity [13] [%],residual activity [14] [%],residual activity [15] [%],residual activity [16] [%],residual activity [17] [%],residual activity [18] [%],residual activity [19] [%],residual activity [20] [%]
O=Nc1c(-c2c(O)[nH]c3ccccc23)[nH]c2ccccc12,6,0,42,10,-2,-3,86,13,62,18,58,5,70,18,93,83,86,94,60,14
CCOc1cc2ncnc(Nc3cccc(Br)c3)c2cc1OCC,103,71,61,47,84,31,58,33,21,7,95,70,104,89,77,93,118,88,98,95
O=C1NC(=O)/C(=C/c2ccc3c(c2)OC(F)(F)O3)S1,106,102,60,70,110,95,87,78,109,96,110,89,80,82,97,94,117,88,112,97
N#C/C(=C(\N)Sc1ccc(N)cc1)c1ccccc1C(F)(F)F,76,80,70,62,94,94,98,90,102,106,86,84,64,68,93,91,75,103,98,93
C[C@@H](N)[C@H]1CC[C@H](C(=O)Nc2ccncc2)CC1,111,105,98,92,93,101,132,131,106,77,103,101,99,96,120,102,120,120,93,94
O=C(Nc1cccc(Nc2nccc(Nc3cccc(C(F)(F)F)c3)n2)c1)C1CC1,89,60,72,65,72,70,79,55,70,77,88,3,90,80,94,101,88,33,109,93
Nc1nc(Nc2ccc(S(N)(=O)=O)cc2)nn1C(=S)Nc1c(F)cccc1F,0,1,0,1,-1,-1,3,0,6,14,0,0,51,30,91,71,6,3,4,-1

# — ChEMBL document CHEMBL2218924, “A broad activity screen in support of a chemogenomic map for kinase signalling research and drug discovery” (Biochem J, 2013)
